According to PubChem BioAssay:

Experiment: basal RPMI8226 viability, no added stimulus, profiling panel, cell-based, calcein-AM fluorescence, 48 h, PK04 Diversity Set (AID 1166);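 also: cells grown under basal conditions without added stimulus; test concentration not given here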
Conditions: RPMI8226 myeloma viability, higher = more signal

SMILES	z-score
CC1CC/C=C\[C@H]2OC34C=CCN(c5ccc6ccccc6c5)C(=O)[C@H]3N(CCCCCO)C(=O)[C@@H]4C2C(=O)O1 (stereo not given in full)	-0.823
CN1C(=O)C2C=CC(C(O)C(C)(C)C)N(Nc3ccccc3)C2C1=O (stereo not given)	-1.08
Cc1ccc(S[C@]2(C(=O)NCCCN(C)C)CC(=O)N(Cc3ccccc3)[C@@H]2c2ccc(CO)cc2)cc1	-1.12
O=C1O[C@H](c2ccccc2)[C@H](c2ccccc2)N2[C@H]1[C@@H](C(=O)NC[C@H](O)c1ccccc1)[C@]1(C(=O)Nc3ccc(C#CC4=CCCCC4)cc31)[C@H]2c1ccc(O)cc1	-3.47
O=C(CS)NCCCCCNC(=O)[C@H]1C[C@H]2C(=O)N[C@@H](Cc3ccccc3)C(=O)N2[C@H]1c1cccc(OCCO)c1	-0.156
CCCC[C@H]1OB(O)C[C@H]2C1=C(COc1ccccc1)C[C@H]1C(=O)N(Cc3ccccc3)C(=O)[C@H]12	-1.08
O=c1cccc(-c2cccc3ccccc23)o1	-1.84
CCCCCN1CC=CC23O[C@@H]4C=CCCOC(=O)C4[C@H]2C(=O)N(CCCO)[C@@H]3C1=O (stereo not given in full)	-0.0158
CS(=O)(=O)CCOC(=O)C1=CC(c2ccc(CO)cc2)=CC(c2cccs2)N(Cc2cccc(OC(F)(F)F)c2)C=C1C(=O)OCCS(C)(=O)=O (stereo not given)	-3.27
C#C[C@H](O[Si](C#CCCCCCC)(C(C)C)C(C)C)c1ccccc1	0.528
COc1ccc([Si](C)(C)[C@@H]2[C@@H](CCO)O[C@]3(C(=O)N(Cc4ccccc4)c4ccc(N(C=O)c5ccccc5)cc43)[C@H]2C)cc1	-3.38
C=C(COC)C(=O)CC[C@H](OC(=O)c1cccnc1)c1ccccc1OCCO	-3.76
C=CCC(OC(C)=O)[C@@H]1[C@@H](N(Cc2cc3ccccc3o2)C(=O)c2ccc(C)cc2)c2cc(OCCCO)ccc2N1C(=O)c1ccc(-c2ccccc2)cc1 (stereo not given in full)	1.46
NC(=O)[C@]1(Cc2ccccc2)N=C(c2ccc(OCCCO)cc2)O[C@@H]1c1ccccc1	-1.94
[N-]=[N+]=NCc1ccccc1C[C@]1(C(=O)NCCN2CCOCC2)N=C(c2ccc(OCCCO)cc2)O[C@H]1c1ccccc1CN=[N+]=[N-]	-3.34
CCOC(=O)C1=CC[C@@H](c2cccc(Cl)c2)N(S(=O)(=O)c2ccc(C)cc2)[C@H]1c1ccc(C#N)cc1	-0.704
O=c1cccc(-c2ccccc2)o1	-0.664
CC(=O)NCCCC[C@@H]1NC(=O)[C@@H]2C[C@H](C(=O)NCc3ccc(F)cc3)[C@H](c3ccc(O)cc3)N2C1=O	-0.556

SMILES	z-score
O=C1OCCC=C[C@H]2OC34C=CCN(c5ccc6ccccc6c5)C(=O)[C@H]3N(CCCCCCO)C(=O)[C@@H]4C12 (stereo not given in full)	0.734
O=C1OCCC/C=C\[C@H]2OC34C=CCN(Cn5nnc6ccccc65)C(=O)[C@H]3N(CCCO)C(=O)[C@@H]4C12 (stereo not given in full)	-0.284
CC(C)OC(=O)C1=CCC(c2cccc(Cl)c2)O1 (stereo not given)	-1.58
O=C1[C@H]2C=C(Br)[C@H](C[C@@H]2OCCOCCO)[C@@]12CO2	-0.674
O=c1cccc(-c2ccc3ccccc3c2)o1	-0.406
CCCCCCCCCCC(O)C1C=CC2C(=O)N(c3ccccc3)C(=O)C2N1Nc1ccc([N+](=O)[O-])cc1 (stereo not given)	-4.22
CN1C(=O)C2C=CC(C(O)c3ccccc3)N(NC(=O)OC(C)(C)C)C2C1=O (stereo not given)	-0.386
CN(C)CCCC[C@@H]1NC(=O)[C@@H]2C[C@H](C(=O)NCCCCCCN)[C@H](c3ccc(O)cc3)N2C1=O	0.483
CCOC(=O)C[C@H]1[C@H](OC(=O)c2cc3ccccc3oc2=O)[C@@H](NC(=O)c2ccc3ccccc3c2)c2cc(OCCCO)ccc2N1C(=O)c1ccccc1	-0.608
COc1ccc([Si](C)(C)[C@@H]2[C@@H](CCO)O[C@]3(C(=O)N(Cc4ccc(N5C(=O)c6cccc7cccc5c67)cc4)c4ccccc43)[C@H]2C)cc1	-4.12
O=C(NCC(O)CO)[C@@]1(Cc2ccccc2)COC(c2ccc(OCCCO)cc2)=N1 (stereo not given in full)	-0.164
CC(C)(C)OC(=O)CC[C@]1(C(=O)NCC(O)CO)N=C(c2ccc(OCCCO)cc2)O[C@H]1c1ccccc1CN=[N+]=[N-] (stereo not given in full)	-1.44
C=C(/C(=C/C[C@@H](OC(C)=O)c1ccc(CO)o1)c1cnc2ccccc2c1)C(C)C	-0.596
O=C1O[C@H](c2ccccc2)[C@H](c2ccccc2)N2[C@H]1[C@@H](C(=O)NC[C@H](O)c1ccccc1)[C@]1(C(=O)Nc3ccc(C#CC4(O)CCCCCC4)cc31)[C@H]2c1ccccc1OCCO	-4.19
O=C1C[C@@](C(=O)O)(c2ccc([N+](=O)[O-])cc2)[C@@H](c2ccc(CO)cc2I)N1C1CCCCC1	-3.61
COc1ccc(CCNC(=O)[C@@]2(C)c3ccccc3C(=O)N(Cc3ccccc3)[C@H]2c2ccc(CO)cc2)cc1	-2.55
CC1CC/C=C\[C@H]2OC34C=CCN(Cn5nnc6ccccc65)C(=O)[C@H]3N(CCCO)C(=O)[C@@H]4C2C(=O)O1 (stereo not given in full)	-0.894
